Laboratory results reported in PubChem BioAssay (NCI).
About 79,000 compounds went through this panel and 15% of them were active in at least one assay; those are over-represented in the sample as a whole. Rule as the data show it: active = growth inhibition above about 70%; inactive = the rest.

Tests used:
[1] = NCI Yeast Anticancer Drug Screen. Data for the rad50 strain (AID 155);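 also: 0% = growth of vehicle-only cultures of the same strain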; details: S. cerevisiae rad50 strain growth inhibition; at 50.0 µM; stronger effect = higher value
Summary of the method: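 Relative growth inhibition (compound vs vehicle) was measured in yeast with a defined repair-gene alteration.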

[2] = NCI Yeast Anticancer Drug Screen. Data for the mec2-1 strain (AID 157); details: S. cerevisiae mec2-1 strain, at 50.0 µM, stronger effect = higher value
Summary of the method: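 Test agents were screened against the mec2-1 yeast strain, with defined DNA repair or cell cycle alteration. Growth was scored as inhibition against vehicle-only controls.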

[3] = NCI Yeast Anticancer Drug Screen. Data for the sgs1 mgt1 strain (AID 161);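 also: 0% = growth of cultures given vehicle only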; details: S. cerevisiae sgs1 mgt1 strain, at 50.0 µM, stronger effect = higher value
Summary of the method: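 Test agents were incubated with a DNA-repair-mutant yeast strain. Growth was then read and compared against vehicle-treated controls.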

[4] = NCI Yeast Anticancer Drug Screen. Data for the cln2 rad14 strain (AID 165);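 also: 0% = growth equal to vehicle treated cultures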; details: S. cerevisiae cln2 rad14 strain, at 50.0 µM, stronger effect = higher value
Summary of the method: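 Growth of compound-exposed yeast (cln2 rad14 genotype) measured and expressed as inhibition relative to vehicle.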

[5] = NCI Yeast Anticancer Drug Screen. Data for the bub3 strain (AID 167); details: S. cerevisiae bub3 mutant strain, at 50.0 µM, stronger effect = higher value
Summary of the method: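 Screening used yeast with an engineered genetic alteration affecting cell cycle control. Compound-exposed cultures were compared with vehicle cultures, and reduced growth was taken as inhibition.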

[6] = NCI Yeast Anticancer Drug Screen. Data for the mlh1 rad18 strain (AID 175); details: S. cerevisiae mlh1 rad18 strain growth inhibition; at 50.0 µM; stronger effect = higher value
Summary of the method: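 In this whole-cell yeast screen, a strain with altered DNA damage repair is challenged with compound, and its growth is measured against matched vehicle-treated controls.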

Measured: growth inhibition

N/N=C(\C(=O)Nc1c(Cl)cc([N+](=O)[O-])cc1Cl)C(c1cnc2ccc([N+](=O)[O-])cc2n1)[N+](=O)[O-] (stereo not given)
inactive: [1] -38.7% | [2] 0.7% | [3] 10.4% | [4] 15.1% | [5] -23.5% | [6] -26.6%

CCCCCCCC(=O)OCC1OC(n2cc(F)c(=O)[nH]c2=O)C(NC(=O)OCc2ccccc2)C(OC(=O)CCCCCCC)C1O (stereo not given)
inactive: [1] 20.2% | [2] 4.05% | [3] 13.4% | [4] 14.3% | [5] 0.35% | [6] 38.3%

CC1=CC(=O)/C(=C/N2CCNC2=S)C(=O)O1
inactive: [1] -24.6% | [2] -20.6% | [3] 1.3% | [4] 5.65% | [5] -31.3% | [6] 4.7%

CCc1cccc(C(C)C)c1NC(=O)C(=O)C1C(=O)Nc2ccccc2S1=O (stereo not given)
inactive: [1] -3.95% | [2] -13.6% | [3] -16.9% | [4] -11.2% | [5] 2.4% | [6] -29.1%

CC(C)NC(=O)CC(NCc1ccccc1)C(=O)O (stereo not given)
inactive: [1] 5.85% | [2] 6.8% | [3] 21.1% | [4] 9.5% | [5] -6.8% | [6] 10.2%

CCN(CC)CCN(Cc1ccccc1)C(=S)NC(=O)c1ccccc1
inactive: [1] -4.35% | [2] 2.15% | [3] -5.25% | [4] -5.8% | [5] 7.35% | [6] -19.5%

COc1ccc(NC(=O)NCc2ccc(C)cc2)cc1
inactive: [1] 4.45% | [2] 33.8% | [3] 33.8% | [4] -5.5% | [5] 7.85% | [6] 26.9%

Cc1ccccc1NC(=O)c1ccccc1Cl
inactive: [1] -19.3% | [2] -18.6% | [3] -6.9% | [4] -31.8% | [5] -19.1% | [6] -25.6%

COc1cnc2cc(C(=O)O)c3ccccc3c2c1
inactive: [1] 40.5% | [2] 9.7% | [3] 13.2% | [4] 23.1% | [5] -1.15% | [6] 29.1%

COc1cc2cc3c4cc(OC)c(OC)cc4cc[n+]3c(CCC(=O)O)c2cc1OC (tested in a mixture with another compound)
inactive: [1] 10.4% | [2] -2.75% | [3] -8.25% | [4] -4% | [5] 9.35% | [6] -0.1%

COc1cc(/C=C/C(=N\NC(=S)NN)c2sc(NNC(C)=O)nc2C)ccc1O
inactive: [1] 22.5% | [2] -4.5% | [3] 21.7% | [4] 9.1% | [5] 15.5% | [6] 19.2%

NCC1CCC(C(=O)O)CC1 (stereo not given)
inactive: [1] -14.4% | [2] -9.35% | [3] -10% | [4] -20.9% | [5] -24.9% | [6] -21.6%

O=C([O-])C(=O)[N-]CCC[N-]C(=O)C(=O)[N-]CCC[N-]C(=O)C(=O)[O-].[Cu+2].[Cu+2].[Na+]
inactive: [1] -8.45% | [2] -13.6% | [3] 4.35% | [4] -21.8% | [5] -7.7% | [6] 8.9%

N#CCCOCCNCCSC(=O)c1ccccc1
inactive: [1] 36.8% | [2] 4.05% | [3] 12.4% | [4] 6.65% | [5] 8.45% | [6] 4.25%

CCC1c2c(cc(=O)[nH]c2O)C(=O)N1C (stereo not given)
inactive: [1] 9.5% | [2] -4.75% | [3] 3.95% | [4] -9.15% | [5] -0.8% | [6] 0.55%

CC(=O)CC(=O)Nc1ccc(C(=O)O)c(O)c1
inactive: [1] -14.2% | [2] -18.9% | [3] 8.4% | [4] -1.45% | [5] 32.1% | [6] -1%

CCc1cc(C(C)(C)C)c(O)c(C(C)(C)C)c1
inactive: [1] 33.6% | [2] 9.65% | [3] 6.25% | [4] 25.2% | [5] 8.4% | [6] 35.4%

Nc1ccc(CC(N)C(=O)O)cc1 (stereo not given)
inactive: [1] -2.7% | [2] -12.8% | [3] -22.3% | [4] -5.6% | [5] -6.55% | [6] -13.3%

COC1/C=C/OC2(C)Oc3c(C)c(O)c4c(O)c(c(/C=N/N5CCN(Cc6cccc(C(F)(F)F)c6)CC5)c(O)c4c3C2=O)NC(=O)C(C)=C/C=C/C(C)C(O)C(C)C(O)C(C)C(OC(C)=O)C1C (stereo not given)
inactive: [1] 11.7% | [2] 30.7% | [3] 35.3% | [4] 27.2% | [5] 11.8% | [6] 43.1%

Cc1cn(C2CC(O)C(CO)O2)c(=O)nc1NC1CCCCCCCCCCC1 (stereo not given)
inactive: [1] 1.25% | [2] 5.7% | [3] 10.1% | [4] 12.9% | [5] -5.5% | [6] -6.4%
